# From PubChem
# In the library only some 4.5% were active in any assay of this set; here they are far more common.
# BJeLR viability: kills HRASV12-expressing BJeLR cells; BJeLR (HRASV12) viability, CellTiter-Glo ATP luminescence, 48 h; inhibition, % (test concentration not listed); 0.17% of 300,000 active; AID 1554; in the data active = inhibition above about 50%
# Mtb FBA inh: Mtb fructose-bisphosphate aldolase inhibition; P9WQA3; inhibition, % at 1 µM; purified M. tuberculosis FBA, fluorescence read-out; 2.3% of 360,000 active
# Target sequence (P9WQA3 whole entry, looked up): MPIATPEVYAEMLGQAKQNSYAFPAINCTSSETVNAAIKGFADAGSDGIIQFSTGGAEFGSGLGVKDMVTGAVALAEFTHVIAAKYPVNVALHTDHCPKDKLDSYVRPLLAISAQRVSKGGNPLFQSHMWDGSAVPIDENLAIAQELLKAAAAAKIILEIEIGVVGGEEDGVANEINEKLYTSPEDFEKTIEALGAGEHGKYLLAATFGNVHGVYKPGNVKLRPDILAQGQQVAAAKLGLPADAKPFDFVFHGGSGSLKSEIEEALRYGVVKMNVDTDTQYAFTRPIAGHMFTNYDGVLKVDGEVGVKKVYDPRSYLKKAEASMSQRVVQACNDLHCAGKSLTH
# PfHsp40 rescue: restores yeast growth despite PfHsp40 toxicity; growth rescue, % at 12.5 µM; 0.68% of 340,000 active; S. cerevisiae expressing PfHsp40, growth rescue, ATP luminescence; AID 504582; in the data active = growth rescue above about 28%, passing the limit was not always enough;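 note: yeast W303a lacking pdr1 and pdr3 grown in galactose medium; growth measured after three days at 30 °C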
# GDH-TPI counter-1: counter-screen for M. tuberculosis FBA inhibitors: GDH-TPI coupled enzymes; 1.2% of 360,000 active; GDH-TPI coupled enzyme counterscreen, NADH absorbance; inhibition, % at 4.8 µM; in the data active = inhibition above about 30%
# PrP 5UTR inh: suppresses PrP 5' UTR mRNA reporter expression | cell-based PrP 5' UTR mRNA reporter, plate reader | inhibition, % (no concentration beside the values) | 0.35% of 340,000 active; in the data active = inhibition above about 52%
# PrPC surface inh: inhibitors of human cell surface prion protein PrPC; inhibition, % at 13.8 µM; P04156; TR-FRET read-out; 0.43% of 370,000 active; in the data active = inhibition above about 24%
# Mtb FBA inh conf: Mtb FBA inhibition, confirmed | shares compounds with Mtb FBA inh | purified M. tuberculosis FBA, fluorescence read-out | inhibition, % at 1 µM | 78% of 5,600 active
# GDH-TPI counter-2: GDH-TPI inhibition counter-screen for FBA inhibitors; shares compounds with Mtb FBA inh; GDH-TPI coupled enzyme counterscreen, fluorescence; 81% of 5,600 active; inhibition, % at 1 µM; in the data active = inhibition above about 10%
# Hits are given with their value; - = inactive; . = no result shown; + = active, no number. Cut-off read from the data, not from the text of the source, unless noted: active = inhibition above about 27%; inactive = the rest.
SMILES,BJeLR viability,Mtb FBA inh,PfHsp40 rescue,GDH-TPI counter-1,PrP 5UTR inh,PrPC surface inh,Mtb FBA inh conf,GDH-TPI counter-2
C=CCN1[C@@H](C)COc2cc(F)ccc2S1(=O)=O,.,.,.,.,.,-,.,.
Cc1nn(C)c(C)c1N1C(=O)c2cccc3c(N)ccc(c23)C1=O,.,-,-,-,-,-,.,.
CCOc1cc2c(C#N)c(N3CCCCC3)nc(N)c2c(N)n1,-,28.4,-,-,.,-,83.8,52.5
CC(=O)Nc1ccc(S(=O)(=O)Nc2nc3ccccc3nc2Nc2cccc(O)c2)cc1,-,74.6,-,-,-,-,72.1,58.2
C[C@H](O)[C@@H]1CN2CCc3ccc(N4CCOCC4)cc3[C@@H]2C[C@@H]1N(C)C(=S)NCCc1ccccc1,.,.,.,.,.,-,.,.
CC1(C)Oc2ccc3ccc(=O)oc3c2[C@@H](O)[C@@H]1O,.,59.1,-,-,-,-,37.6,27.3
N#Cc1nc(-c2ccc(F)cc2)oc1NCCN1CCOCC1,-,46.4,-,-,-,-,81.0,61.8
C=CCOC(=O)COc1cc(C)cc2oc(=O)c3c(c12)CCC3,-,57.0,-,-,-,-,+,169.6
Cc1cccc2[nH]c3c(N4CCN(C(=O)c5ccco5)CC4)ncnc3c12,-,44.0,-,-,-,.,57.9,42.4
Cc1cccc(C2Nc3ccccc3C(=O)N2c2ccccc2)n1 (stereo not given),-,61.4,-,-,-,-,47.2,46.4
COc1cccc(NC(=O)CN(C)C(=O)c2cc(-c3ccco3)nc3ccccc23)c1,-,69.4,-,-,-,-,-,-
Cc1c(O)ccc2c(CN3CCOCC3)cc(=O)oc12,-,71.0,-,-,-,-,46.2,38.2
COc1ccc2cc(-c3cc(C(=O)OCC(=O)NC4CCS(=O)(=O)C4)c4ccccc4n3)ccc2c1 (stereo not given),-,28.1,-,-,-,-,121.6,95.9
O=C(NC1CCCC1)c1ccc2c(c1)N(Cc1ccccc1)CCS2,-,90,-,-,-,-,103,116
CSc1ncc(C(=O)O)c(C)n1,-,-,-,-,-,-,.,.
Cn1cccc1-c1cc(C(=O)N/N=C/c2ccccc2Cl)[nH]n1,-,-,-,-,-,-,.,.
Cc1ccc(-n2c(SCC(=O)Nc3ccccc3-c3ccccc3)nnc2-c2cnccn2)cc1,.,.,.,.,.,-,.,.
NC(=O)c1ccc(Nc2nnc(-c3ccc(O)cc3)c3ccccc23)cc1,-,-,-,-,-,-,.,.
Cc1ccc(N2CCCn3c2cc(C)c(C#N)c3=O)cc1Cl,-,-,-,-,-,-,.,.
CC(C)(C)NC(=O)Nc1ccc2nccnc2c1,-,60.7,-,-,-,-,-,-
COc1ccccc1C(=O)NC1CCCCN(Cc2cccc(Cl)c2)C1=O (stereo not given),.,.,.,.,.,-,.,.
CCCOc1ccc(-c2nc3c(c(=O)[nH]c(=O)n3Cc3ccccc3)n2CCO)cc1OCC,-,38,-,-,-,-,-,-
Cc1nc2ccc(NC(=O)N3CCCCC3)cc2nc1C,-,63,-,-,-,-,159,130
COc1ccc(Cl)cc1NC(=O)c1cc(C)no1,-,-,-,-,-,-,.,.
Cc1c(OCC(=O)N2CCC(C(=O)O)CC2)ccc2c3c(c(=O)oc12)CCCC3,-,66,-,-,-,-,70,58
SMILES,BJeLR viability,Mtb FBA inh,PfHsp40 rescue,GDH-TPI counter-1,PrP 5UTR inh,PrPC surface inh,Mtb FBA inh conf,GDH-TPI counter-2
Nc1c(C(=O)NCc2ccccc2)c2nc3ccccc3nc2n1CCCN1CCOCC1,-,58.4,-,-,-,-,146.2,113.6
O=C(CSc1ccc(-c2ccccc2)nn1)N1CCCCC1,-,-,-,-,-,-,.,.
CSc1ccc(SC2CN(Cc3ccc(C)cc3)S(=O)(=O)C2)cc1 (stereo not given),.,.,.,.,.,-,.,.
Cc1ccc(OCc2nnc(SCC(=O)Nc3ccc(S(N)(=O)=O)cc3)n2-c2ccc(Cl)cc2)cc1,.,.,.,.,.,-,.,.
O=C1N=C(N2CCOCC2)S/C1=C\c1ccncc1,-,-,-,-,-,-,.,.
CCCOc1ccc(-c2nnc(-c3ccco3)o2)cc1,-,60,-,-,-,-,50,36
CC(C)COc1ccc(-c2nnc(-c3ccco3)o2)cc1,-,43,-,-,-,-,54,43
CC(=O)Nc1ccc2c(c1)C(=O)N(C)[C@H]1CC[C@H](CC(=O)NCc3ccc(F)cc3)O[C@@H]1CO2,.,.,.,.,.,-,.,.
CC(C)C[C@H]1CN([C@@H](Cc2ccccc2)CN2CCC[C@H]2CN2C(=O)C(=O)NC[C@@H]2Cc2ccccc2)C(=O)C(=O)N1CCc1ccccc1,.,.,.,.,.,-,.,.
CSCC[C@H](NC(=O)COc1ccc(Cl)cc1)C(=O)N1CCC2(CC1)NCCc1[nH]cnc12,-,59,-,-,-,-,120,111
CCOc1ccc(/C=N/n2c(C3CCCCC3)n[nH]c2=S)cc1,-,-,-,-,-,-,.,.
Cc1cc2cc(CNC(=O)Cc3ccc([N+](=O)[O-])cc3)ccc2n1C,-,-,-,-,-,-,.,.
Cc1cccc(NC(=O)c2ccc([N+](=O)[O-])s2)c1C,-,-,-,-,-,-,.,.
COc1cccc(-c2nnc(-c3ccco3)o2)c1,-,62,-,-,-,-,+,+
Nc1cccc2nc3ccccc3cc12,-,75.5,-,-,-,.,-,-
COc1ccc(Cn2c(NC(=O)c3ccccc3)nc(Cc3ccccc3)c2-c2ccccc2)cc1,.,.,.,.,.,-,.,.
Cc1cc(/C=C2\NC(=O)NC2=O)c(C)n1-c1ccc(N2CCOCC2)cc1,-,-,-,-,-,-,.,.
CCc1cc(=O)oc2c(C)c(OCC(=O)N3C[C@H]4C[C@@H](C3)c3cccc(=O)n3C4)ccc12,-,-,-,-,-,-,.,.
COc1ccc([C@H]2OC(=O)C[C@@H]2C(=O)N2CCN(c3ccccc3Cl)CC2)cc1OC,.,.,.,.,.,-,.,.
COc1ccc(-c2nc(NC(=O)CSc3nnc(C)s3)ns2)cc1,-,41,-,-,-,.,-,-
COc1ccc(NC(=O)CCCC(=O)OCC(=O)c2cccc(OC)c2)cc1,-,-,-,-,-,-,.,.
O=C(CCS(=O)(=O)Cc1ccccc1)N1CCN(c2ccccc2)CC1,-,-,-,-,-,-,.,.
CCCc1cc(=O)oc2cc(OCc3nn[nH]n3)ccc12,-,34.4,-,-,-,-,57.0,36.1
